The source made the active and inactive calls. The calls were made as follows: active = hit-call score of the fitted dose curve at least 0.9, where 1 is the maximum; inactive = score below 0.9.
Legend:
[1] = APR_HepG2_NuclearSize_24hr: Apredica 24-hour HepG2 Assay for Nuclear Size (AID 2282907); conditions: high-content imaging, actives raise or lower the signal
How it was run: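 HepG2, 24 hr dosing, 10-pt 0.39–200 uM, duplicates, 0.5% DMSO final; 3.7% formaldehyde fix, 0.5% Triton X-100; Hoechst 33342 nuclear stain; ArrayScan HCS, Cell Cycle analysis → nuclear size; bidirectional fit vs DMSO.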

[2] = APR_HepG2_CellLoss_24hr: Apredica 24-hour HepG2 Assay for Cell Loss (AID 2282908); conditions: high-content imaging;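 as to AC50: fit in both directions so a hit may be cell loss or gain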
How it was run: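 10-pt dose, 0.39–200 uM, n=2/plate; DMSO 0.5% v/v final as negative control. Fix 3.7% formaldehyde 30 min RT, permeabilize 0.5% Triton X-100, stain Hoechst 33342 2 ug/mL, image 20x. Nuclear count, bidirectional fit vs DMSO.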

[3] = APR_HepG2_MitoticArrest_24hr: Apredica 24-hour HepG2 Assay for Mitotic Arrest (AID 2282910); conditions: high-content imaging, actives raise or lower the signal
How it was run: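 Compounds are dosed onto HepG2 cells across ten concentrations up to 200 uM for 24 hr. Cells are then fixed in 3.7% formaldehyde, permeabilised, and labelled for phospho-histone H3 and nuclei; images are scored by cell cycle analysis and fitted bidirectionally relative to DMSO.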

[4] = APR_HepG2_MitoMass_24hr: Apredica 24-hour HepG2 Assay for Mitochondrial Mass (AID 2282912); conditions: high-content imaging, actives raise or lower the signal
How it was run: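 Mitochondrial mass is read as MitoTracker Red fluorescence intensity from automated imaging, with bidirectional curve fitting relative to DMSO. HepG2 cells received compound (0.39–200 uM, 0.5% DMSO final) for 24 hr and were dye-loaded (250 nM, 30 min) before formaldehyde fixation.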

[5] = APR_HepG2_CellCycleArrest_72hr: Apredica 72-hour HepG2 Assay for Cell Cycle Arrest (AID 2282914); conditions: high-content imaging, actives raise or lower the signal
How it was run: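 Cell cycle arrest in HepG2 was scored from nuclear DNA content after 72 hr compound treatment (0.39–200 uM). Activity, either gain or loss, was fitted against the DMSO baseline.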

[6] = APR_HepG2_CellLoss_72hr: Apredica 72-hour HepG2 Assay for Cell Loss (AID 2282915); conditions: high-content imaging
How it was run: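 Cell number comes from Hoechst 33342-labelled nuclei, imaged at 20x after 3.7% formaldehyde fixation. Dosing was 0.39–200 uM, ten concentrations in duplicate, 0.5% DMSO final, for 72 h. Bidirectional fit relative to DMSO baseline.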

[7] = APR_HepG2_P-H2AX_72hr: Apredica 72-hour HepG2 Assay for H2AX Phosphorylation (AID 2282916); conditions: imaging, actives raise or lower the signal;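 also: phospho-histone H2A.x immunostain intensity per cell marking DNA damage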
How it was run: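 HepG2; cpd 0.39–200 uM ×10 conc, duplicates; 0.5% DMSO; 72 hr. Fix 3.7% formaldehyde 30 min RT, 0.5% Triton X-100 10 min. Anti-phospho-H2A.x 1:200 + Hoechst 2 ug/mL, 60 min RT; ArrayScan imaging.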

[8] = APR_HepG2_MitoMembPot_72hr: Apredica 72-hour HepG2 Assay for Mitochondrial Membrane Potential (AID 2282917); conditions: imaging, actives raise or lower the signal
How it was run: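 Membrane potential read by MitoTracker Red CMXRos (250 nM, 30 min, pre-fixation) fluorescence imaging of HepG2 after 72 hr exposure. Ten concentrations, 0.39–200 uM, duplicate wells, 0.5% DMSO; fitted in both directions against DMSO baseline.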

[9] = APR_HepG2_MitoticArrest_72hr: Apredica 72-hour HepG2 Assay for Mitotic Arrest (AID 2282918); conditions: high-content imaging, actives raise or lower the signal
How it was run: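 Mitotic arrest in HepG2 is scored from phospho-histone H3 staining after 72 hr dosing across 0.39–200 uM, with DMSO at 0.5% v/v. Nuclei are identified by Hoechst 33342 and fluorescence intensity is quantified per cell.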

[10] = APR_HepG2_p53Act_24hr: Apredica 24-hour HepG2 Assay for p53 Activation (AID 2282913); conditions: high-content imaging, actives raise or lower the signal;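 also: p53 protein immunofluorescence averaged per cell in HepG2 with Hoechst nuclei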
How it was run: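 Automated fluorescence imaging quantifies p53 immunostaining in HepG2 cells after a 24 hr exposure (0.39–200 uM, duplicate, 0.5% DMSO). Nuclei are located by Hoechst 33342 staining.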

N#Cc1cccnc1
outcome [1]: inactive
outcome [2]: inactive
outcome [3]: inactive
outcome [4]: inactive
outcome [5]: inactive
outcome [6]: inactive
outcome [7]: inactive
outcome [8]: inactive
outcome [9]: inactive

O=C(N[C@H]1CN2CCC1CC2)c1ccc2c(c1)OCCO2
outcome [1]: inactive
outcome [2]: inactive
outcome [3]: inactive
outcome [4]: inactive
outcome [5]: inactive
outcome [6]: inactive
outcome [7]: inactive
outcome [8]: inactive
outcome [9]: inactive

Oc1c(Cl)cc(Cl)cc1Cl
outcome [2]: inactive
outcome [3]: inactive
outcome [4]: inactive
outcome [10]: inactive
outcome [6]: inactive
outcome [7]: inactive
outcome [8]: inactive
AC50 [9]: 50 µM (active)

CCCCCCCCCCCCc1cccc(S(=O)(=O)O)c1
outcome [1]: inactive
outcome [2]: inactive
outcome [3]: inactive
outcome [4]: inactive
outcome [5]: inactive
outcome [6]: inactive
outcome [7]: inactive
outcome [8]: inactive
outcome [9]: inactive

Cc1cc(C)cc(C)c1
outcome [1]: inactive
outcome [2]: inactive
outcome [3]: inactive
outcome [4]: inactive
outcome [5]: inactive
outcome [6]: inactive
outcome [7]: inactive
outcome [8]: inactive
outcome [9]: inactive

O=C(O)C1(c2ccc3c(c2)OC[C@H](Cc2ccc(-c4ccccc4)cc2)[C@H]3O)CCCC1
outcome [1]: inactive
outcome [2]: inactive
outcome [3]: inactive
AC50 [4]: 112 µM (active)
AC50 [5]: 118 µM (active)
AC50 [6]: 86.9 µM (active)
AC50 [7]: 106 µM (active)
outcome [8]: inactive
AC50 [9]: 105 µM (active)

CC(C)(C)c1ccccc1O
outcome [1]: inactive
outcome [2]: inactive
outcome [3]: inactive
outcome [4]: inactive
outcome [5]: inactive
outcome [6]: inactive
outcome [7]: inactive
outcome [8]: inactive
outcome [9]: inactive

OCCN(CCO)CCO
outcome [1]: inactive
outcome [2]: inactive
outcome [3]: inactive
outcome [4]: inactive
outcome [5]: inactive
outcome [6]: inactive
outcome [7]: inactive
outcome [8]: inactive
outcome [9]: inactive

CC(C)O.CC(C)O.OCCN(CCO)CCO.OCCN(CCO)CCO.[Ti]
outcome [1]: inactive
outcome [2]: inactive
outcome [3]: inactive
outcome [4]: inactive
outcome [5]: inactive
outcome [6]: inactive
outcome [7]: inactive
outcome [8]: inactive
outcome [9]: inactive

Clc1cccc(Cl)c1Cl
outcome [1]: inactive
outcome [2]: inactive
outcome [3]: inactive
outcome [4]: inactive
outcome [5]: inactive
outcome [6]: inactive
outcome [7]: inactive
outcome [8]: inactive
outcome [9]: inactive

Clc1cccc(Cl)c1
outcome [1]: inactive
outcome [2]: inactive
outcome [3]: inactive
outcome [4]: inactive
outcome [5]: inactive
outcome [6]: inactive
outcome [7]: inactive
outcome [8]: inactive
outcome [9]: inactive

Oc1cc(Cl)c(Cl)cc1Cl
outcome [1]: inactive
AC50 [2]: 27.7 µM (active)
AC50 [3]: 38.6 µM (active)
AC50 [4]: 46.7 µM (active)
outcome [5]: inactive
AC50 [6]: 44.6 µM (active)
AC50 [7]: 42.4 µM (active)
outcome [8]: inactive
AC50 [9]: 29.5 µM (active)

CN(C)C(=S)S
outcome [1]: inactive
AC50 [2]: 0.183 µM (active)
outcome [3]: inactive
outcome [4]: inactive
AC50 [5]: 0.0391 µM (active)
AC50 [6]: 0.238 µM (active)
AC50 [7]: 0.242 µM (active)
outcome [8]: inactive
AC50 [9]: 0.125 µM (active)

COc1ccccc1N
outcome [1]: inactive
outcome [2]: inactive
outcome [3]: inactive
outcome [4]: inactive
outcome [5]: inactive
outcome [6]: inactive
outcome [7]: inactive

— PubChem BioAssay (EPA / NIEHS)
